Source: PubChem (several laboratories)
CCHF vOTU inh – CCHFV vOTU protease inhibitors, primary screen, biochemical, Pep-AMC substrate, fluorescence; inhibition, % at 11.5 µM; actives 0.55% (n = 370,000); in the data active = inhibition above about 30%; also: 0% = vehicle wells with enzyme and 100% = no enzyme wells
Sa ugtP lethal – growth inhibition of ugtP-null S. aureus, primary screen, RN4220 ugtP deletion, OD600; growth inhibition, % (concentration not given with the values); actives 0.54% (n = 330,000); AID 1259309, 2017; 16 h; in the data active = growth inhibition above about 68%;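 also: plate controls were untreated wells for no effect and antibiotic for full effect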
SSB-PriA inh – inhibitors of Klebsiella pneumoniae PriA binding to SSB C-terminal tail, primary screen, biochemical, AlphaScreen; PriA–SSB C-terminal tail interaction (Klebsiella pneumoniae); AlphaScreen SSBct-PriA binding, biotinylated peptide; inhibition, % at 33 µM; actives 0.6% (n = 430,000); AID 1272365, 2023; in the data active = inhibition mostly above about 37%, no sharp cut-off; inactive = mostly below about 20%;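 also: plate controls were negative control peptide for no effect and reference peptide for full effect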
DUSP3 inh – VHR1 phosphatase inhibitors, primary screen, biochemical, absorbance, uHTS; inhibition, % at 13.3 µM; actives 0.52% (n = 290,000); recombinant VHR phosphatase, pNPP absorbance; AID 1654, 2009; in the data active = inhibition above about 50%
Target sequence (P51452 whole entry, looked up): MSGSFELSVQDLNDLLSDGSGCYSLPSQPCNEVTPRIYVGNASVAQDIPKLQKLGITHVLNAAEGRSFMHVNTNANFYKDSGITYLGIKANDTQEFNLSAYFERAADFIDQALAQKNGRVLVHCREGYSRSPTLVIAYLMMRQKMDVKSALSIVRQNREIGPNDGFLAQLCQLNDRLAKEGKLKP
Sa RN4220 lethal – growth inhibition of S. aureus RN4220, primary screen, OD600. 16 h. inhibition, % (concentration not given with the values). actives 0.33% (n = 330,000). AID 1259311, 2017; in the data active = inhibition above about 85%;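 also: plate controls were untreated cells for no effect and reference antibiotic for full effect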
Starred values were filed as active, the others as inactive. An excerpt weighted towards active compounds, which were near 1.5% of everything screened.

O=[N+]([O-])c1cccnc1Sc1ccc(F)cc1 was read as CCHF vOTU inh -14, Sa ugtP lethal -3, SSB-PriA inh 42* and Sa RN4220 lethal 2.
For COc1cc(CNc2ccc3[nH]c(=O)[nH]c3c2)ccc1OCc1ccccc1 the results were CCHF vOTU inh 1, Sa ugtP lethal 12, SSB-PriA inh 41*, DUSP3 inh 12 and Sa RN4220 lethal 4.
For NC(=S)N/N=C\c1ccc(-c2ccc([N+](=O)[O-])cc2)o1 the results were SSB-PriA inh 11.
Screening Cc1ccc(CSc2ncnc3c2cnn3Cc2ccccc2)cc1C returned CCHF vOTU inh 6, Sa ugtP lethal 93*, SSB-PriA inh -8, DUSP3 inh 10 and Sa RN4220 lethal -2.
Screening CSc1ccc(-c2sc(Nc3ccccc3)n[n+]2-c2ccccc2)cc1 returned SSB-PriA inh 3 and DUSP3 inh 13.
COC(=O)c1c(NC(=S)NNS(=O)(=O)c2ccc(OC)cc2OC)sc2c1CCCCCC2 was read as CCHF vOTU inh -9, Sa ugtP lethal 92*, SSB-PriA inh 15, DUSP3 inh -2 and Sa RN4220 lethal -8.
Screening Cc1nc(SCC(=O)Nc2cc(Cl)ccc2[N+](=O)[O-])nc(C)c1C returned CCHF vOTU inh 5, Sa ugtP lethal -7, SSB-PriA inh 52*, DUSP3 inh 4 and Sa RN4220 lethal 2.
For CC[n+]1c(C)sc2c(C)cc(C)cc21 the results were CCHF vOTU inh 10, Sa ugtP lethal 8, SSB-PriA inh -23, DUSP3 inh -5 and Sa RN4220 lethal 2.
CC1Oc2ccccc2N(CC(=O)Nc2nc(-c3ccccn3)cs2)C1=O (centres undefined) was read as SSB-PriA inh 58*.
Screening COc1ccccc1NS(=O)(=O)c1cccc(C(=O)NN=Cc2ccc([N+](=O)[O-])o2)c1 returned Sa ugtP lethal 99*, SSB-PriA inh 13 and Sa RN4220 lethal 98*.
Screening Cc1cc(CNC(=O)COc2ccc(Cl)cc2Cl)nc(N2CCCCC2)n1 returned SSB-PriA inh -4.
NNc1nc2ccccc2[nH]1 was read as SSB-PriA inh 1.
For COC(=O)Nc1ccc(S(=O)(=O)NCCn2nc(-c3ccncc3)cc2C)cc1 the results were SSB-PriA inh 3.
Fc1ccc(Nc2nc(Nc3ccccc3)nc(N3CCCC3)n2)cc1Cl was read as SSB-PriA inh 5.
For COc1cccc(CC(=O)NC2CCCN(Cc3ccccc3F)C2)c1 (centres undefined) the results were CCHF vOTU inh -7, Sa ugtP lethal 4, SSB-PriA inh -3, DUSP3 inh -3 and Sa RN4220 lethal 2.
`O=C(O)c1ccccc1NS(=O)(=O)c1ccc(NN=Cc2ccc(O)c(O)c2)c([N+](=O)[O-])c1` gave Sa ugtP lethal 10, SSB-PriA inh 44* and Sa RN4220 lethal 20.
Screening CCCn1c(SCC(=O)NC(C)(C)C)nnc1-c1ccco1 returned CCHF vOTU inh 2, Sa ugtP lethal -2, SSB-PriA inh -14, DUSP3 inh 53* and Sa RN4220 lethal 4.
Screening CC(=O)N1CCc2cc(S(=O)(=O)Nc3ccc(C)cc3C)ccc21 returned CCHF vOTU inh 15, Sa ugtP lethal -1, SSB-PriA inh -12, DUSP3 inh 30 and Sa RN4220 lethal 4.
CN(C)CCCN(C(=O)COc1ccc(Cl)cc1)c1nc2cc3c(cc2s1)OCCO3 was read as CCHF vOTU inh -12, Sa ugtP lethal 91*, SSB-PriA inh 9 and Sa RN4220 lethal -1.
Cc1ccc(NC(=O)CN(C)Cc2cccs2)cc1Cl was read as CCHF vOTU inh 13, Sa ugtP lethal 5, SSB-PriA inh -30, DUSP3 inh 10 and Sa RN4220 lethal 0.
`CC(=O)c1ccc(NN=C(C(N)=O)C2=NC(C)(C)Cc3ccccc32)cc1` gave Sa ugtP lethal 1, SSB-PriA inh 50* and Sa RN4220 lethal 2.
Screening O=C(NCC1CC(=O)N(c2ccc3c(c2)OCO3)C1)c1cccc(F)c1 (centres undefined) returned SSB-PriA inh 5.
O=C(c1ccc(N2CCCCC2)c([N+](=O)[O-])c1)N(Cc1ccccc1)c1ccccn1 was read as CCHF vOTU inh 3, Sa ugtP lethal 11, SSB-PriA inh 52*, DUSP3 inh 39 and Sa RN4220 lethal -2.
Screening Cc1cc(COC(=O)C2N3C(=O)C(NC(=O)COc4ccccc4)C3SC2(C)C)on1 (centres undefined) returned Sa ugtP lethal 100* and Sa RN4220 lethal 100*.
For CCOc1cc(C(=O)Nc2nnc(C3=COCCO3)o2)cc(OCC)c1OCC the results were SSB-PriA inh 8.
